Calls of active or inactive are those of the source.
Experiments:
[1] = anti-His antibody binders, primary screen, artefact control for SMM control protein annotation, biochemical, small-molecule microarray, 635 nm fluorescence (AID 1128); conditions: anti-His Alexa647 antibody binding, higher = more signal;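 note: score merges feature fluorescence with signal-to-noise for each printed compound spot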
[2] = test system: Human papillomavirus type 1a E7 protein (residues 1-88); assay: HPV1a E7 small-molecule binders, primary screen, biochemical, small-molecule microarray, residues 1-88, 635 nm (AID 1129); conditions: small-molecule microarray binding, fluorescence 635 nm; higher = more signal
[3] = biological target: Focal adhesion kinase 1 (Homo sapiens) (UniProt Q05397); assay: small-molecule microarray binders of FAK, primary screen, biochemical, 635/667 nm fluorescence, BSA, DTT (AID 1130); conditions: PTK2 binding, 635 nm fluorescence, higher = more signal;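 note: composite of spot emission at 667 nm and signal to noise over triplicate slides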
Focal adhesion kinase 1 (Homo sapiens), sequence (Q05397 whole entry, looked up): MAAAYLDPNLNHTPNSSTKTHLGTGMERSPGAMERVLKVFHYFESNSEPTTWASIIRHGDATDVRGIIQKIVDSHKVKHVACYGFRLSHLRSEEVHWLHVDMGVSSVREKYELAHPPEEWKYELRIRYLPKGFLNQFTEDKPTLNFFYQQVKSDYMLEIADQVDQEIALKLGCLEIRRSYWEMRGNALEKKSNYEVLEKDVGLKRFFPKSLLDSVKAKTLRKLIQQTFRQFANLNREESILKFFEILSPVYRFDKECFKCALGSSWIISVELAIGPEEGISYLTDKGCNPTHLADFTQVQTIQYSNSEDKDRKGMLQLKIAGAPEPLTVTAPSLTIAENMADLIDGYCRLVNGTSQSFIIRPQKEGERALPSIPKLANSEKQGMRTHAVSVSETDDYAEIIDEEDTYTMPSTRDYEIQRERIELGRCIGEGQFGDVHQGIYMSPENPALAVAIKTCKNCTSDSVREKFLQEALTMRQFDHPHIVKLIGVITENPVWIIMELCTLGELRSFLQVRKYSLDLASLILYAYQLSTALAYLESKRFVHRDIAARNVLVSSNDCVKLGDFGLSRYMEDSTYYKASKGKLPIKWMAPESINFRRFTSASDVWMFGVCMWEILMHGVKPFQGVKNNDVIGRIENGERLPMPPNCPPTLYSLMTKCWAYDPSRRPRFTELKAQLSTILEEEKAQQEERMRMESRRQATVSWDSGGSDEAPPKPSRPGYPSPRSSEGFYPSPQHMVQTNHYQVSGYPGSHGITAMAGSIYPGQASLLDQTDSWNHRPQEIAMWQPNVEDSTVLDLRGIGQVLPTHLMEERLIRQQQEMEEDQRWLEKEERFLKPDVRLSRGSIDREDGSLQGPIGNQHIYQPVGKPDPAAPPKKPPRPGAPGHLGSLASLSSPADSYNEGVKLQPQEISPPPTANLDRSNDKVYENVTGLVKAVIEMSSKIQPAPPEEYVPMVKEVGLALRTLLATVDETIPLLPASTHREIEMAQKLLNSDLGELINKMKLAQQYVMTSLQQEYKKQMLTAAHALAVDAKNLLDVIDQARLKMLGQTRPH

[4] = test system: Fibrinogen (Alexa647-labelled); assay: fibrinogen binders on compound microarrays, profiling panel, artefact control for SMM control-protein annotation, biochemical, small-molecule microarray, 635/667 nm fluorescence (AID 1131); conditions: fibrinogen-A647 binding fluorescence, higher = more signal;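 note: z-score merges 667 nm fluorescence with per-spot signal-to-noise over triplicate slides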
[5] = biological target: Follistatin (Homo sapiens) (UniProt P19883); assay: follistatin binders on small-molecule microarrays, primary screen, biochemical, small-molecule microarray, 635/667 nm fluorescence (AID 1132); conditions: FST binding, 635 nm fluorescence, higher = more signal
Follistatin (Homo sapiens), sequence (P19883 whole entry, looked up): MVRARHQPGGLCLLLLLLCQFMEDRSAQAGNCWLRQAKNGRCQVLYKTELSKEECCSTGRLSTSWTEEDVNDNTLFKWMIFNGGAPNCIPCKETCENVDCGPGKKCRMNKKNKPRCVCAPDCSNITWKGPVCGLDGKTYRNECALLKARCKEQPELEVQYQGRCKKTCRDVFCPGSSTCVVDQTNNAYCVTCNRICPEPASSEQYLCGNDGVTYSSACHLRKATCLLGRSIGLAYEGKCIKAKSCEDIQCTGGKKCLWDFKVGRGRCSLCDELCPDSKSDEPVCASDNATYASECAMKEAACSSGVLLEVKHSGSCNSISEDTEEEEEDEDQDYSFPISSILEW

[6] = biological target: Fibroblast growth factor 2 (Homo sapiens) (UniProt P09038); assay: FGF2 binders on small-molecule microarrays, primary screen, biochemical, small-molecule microarray, 635/667 nm fluorescence (AID 1133); conditions: small-molecule microarray binding, FGF2, fluorescence 635/667; higher = more signal
Fibroblast growth factor 2 (Homo sapiens), sequence (P09038 whole entry, looked up): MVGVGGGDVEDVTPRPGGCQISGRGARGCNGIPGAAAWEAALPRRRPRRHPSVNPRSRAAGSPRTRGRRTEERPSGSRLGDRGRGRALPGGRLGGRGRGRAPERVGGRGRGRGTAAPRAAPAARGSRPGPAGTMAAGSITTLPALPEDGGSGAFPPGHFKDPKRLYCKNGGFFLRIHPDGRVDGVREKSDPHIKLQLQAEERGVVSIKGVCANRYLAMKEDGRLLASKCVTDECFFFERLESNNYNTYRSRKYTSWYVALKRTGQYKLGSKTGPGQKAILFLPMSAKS

[7] = mitochondrial membrane potential change in A549 cells, profiling panel, cell-based, JC-1 fluorescence, basal, 24 h, 100 nL (AID 1138); conditions: higher = more signal;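 note: A549 lung adenocarcinoma cells under basal conditions with no added stimulus; test concentration not given here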
[8] = test system: Lefty1; assay: Lefty1 binders on small-molecule microarrays, primary screen, biochemical, small-molecule microarray, 635/667 nm fluorescence (AID 1139); conditions: small-molecule microarray binding, fluorescence 635/667; higher = more signal
[9] = test system: wheat germ agglutinin (Triticum aestivum), Alexa647-labelled; assay: wheat germ agglutinin binders on compound microarrays, profiling panel, artefact control for SMM control-protein annotation, biochemical, small-molecule microarray, 635/667 nm fluorescence (AID 1140); conditions: WGA-A647 binding, 635 nm fluorescence, higher = more signal;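 note: score merges 667 nm feature emission with signal to noise over triplicate slides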
[10] = biological target: Luciferin 4-monooxygenase (Photinus pyralis) (UniProt P08659); assay: firefly luciferase enzyme inhibitors, primary screen, biochemical, luminescence, purified enzyme, 2006 set (AID 1141); conditions: SteadyGlo luminescence, 30 min, higher = more signal, called active from +8 up or from −8 down;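 note: cell-free assay with purified firefly luciferase at 100 ng per well in PBS; test concentration not given here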
Luciferin 4-monooxygenase (Photinus pyralis), sequence (P08659 whole entry, looked up): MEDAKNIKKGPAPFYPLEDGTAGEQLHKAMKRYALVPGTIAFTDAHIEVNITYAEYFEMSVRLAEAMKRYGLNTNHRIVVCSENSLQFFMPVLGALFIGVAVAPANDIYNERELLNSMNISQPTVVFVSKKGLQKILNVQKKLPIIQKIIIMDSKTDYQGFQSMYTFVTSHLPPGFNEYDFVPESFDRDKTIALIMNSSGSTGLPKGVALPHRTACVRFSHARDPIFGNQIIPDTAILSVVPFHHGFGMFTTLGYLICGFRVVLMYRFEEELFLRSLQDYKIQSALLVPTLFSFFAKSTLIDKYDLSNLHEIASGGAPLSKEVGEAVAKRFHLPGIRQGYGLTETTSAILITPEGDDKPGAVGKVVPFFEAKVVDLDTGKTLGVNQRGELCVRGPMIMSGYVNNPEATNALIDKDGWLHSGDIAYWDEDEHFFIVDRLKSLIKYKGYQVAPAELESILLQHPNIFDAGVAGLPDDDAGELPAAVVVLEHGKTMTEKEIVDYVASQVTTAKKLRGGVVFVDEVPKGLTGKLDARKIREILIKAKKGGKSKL

SMILES | composite z-score [1] | composite z-score [2] | composite z-score [3] | composite z-score [4] | composite z-score [5] | composite z-score [6] | z-score [7] | composite z-score [8] | composite z-score [9] | z-score [10]
COC(=O)CC=C[C@@H](C)[C@@H](C=NO[C@@H](C)c1cc(-c2c(C)cc(C)cc2C)no1)OC | 0.525 | -1.06 | -0.688 | -1.47 | -0.732 | -1.35 | -0.542 | -1.43 | -1.03 | 0.973 (inactive)
COCCOC(=O)N1C(=O)[C@@]2(c3cc(C#CC4(O)CCCCCC4)ccc31)[C@H](C(=O)N1CCN(c3ncccn3)CC1)[C@H]1C(=O)O[C@H](c3ccccc3)[C@H](c3ccccc3)N1[C@@H]2c1ccc(OCCO)cc1 | 2.08 | 1.2 | 0.289 | 0.889 | 1.29 | 1.35 | -1.34 | 0.637 | 1.09 | -2.19 (inactive)
O=C1[C@H]2[C@H]3[C@H](O)[C@H](O)CC(=NO[C@@H]4O[C@H](CO)[C@@H](O)[C@H](O)[C@H]4O)[C@H]3CC[C@H]2C(=O)N1Cc1ccc2c(c1)OCO2 | 1.01 | -0.186 | 0.0254 | 0.762 | -0.164 | -0.654 | 0.531 | 0.515 | -0.205 | 0.654 (inactive)
Cc1ccc(S[C@]2(C(=O)O)CC(=O)N(Cc3ccccc3)[C@@H]2c2ccc(CO)cc2I)cc1 | 2.86 | 0.242 | 0.284 | 0.186 | 0.023 | -0.697 | 0.305 | -0.69 | 0.189 | -0.57 (inactive)
COC(=O)[C@H](C)NC(=O)[C@@H](C)CO | 0.548 | 1.2 | 0.48 | 0.941 | 0.252 | 0.108 | -1.08 | 0.602 | 1 | 0.877 (inactive)
O=C1[C@H]2[C@H]3[C@H](O)[C@H](O)CC(=NO[C@@H]4O[C@H](CO)[C@@H](O)[C@H](O)[C@H]4O)[C@@H]3CC[C@H]2C(=O)N1Cc1ccc2c(c1)OCO2 | 0.715 | 0.782 | 0.293 | 0.78 | 0.449 | 0.289 | -0.789 | 0.716 | 0.63 | 0.949 (inactive)
COc1ccc([Si](C)(C)[C@@H]2[C@@H](CCO)O[C@]3(C(=O)N(Cc4ccc(NC(C)=O)cc4)c4ccccc43)[C@H]2C)cc1 | 1.92 | 1.22 | 0.11 | 0.963 | 1.07 | 0.228 | -0.898 | 0.727 | 0.771 | 0.377 (inactive)
C=CCNC(=O)[C@H]1[C@@H]2C(=O)O[C@@H](c3ccccc3)[C@@H](c3ccccc3)N2[C@@H](c2ccc(O)cc2)[C@]12C(=O)N(C(=O)OCCOC)c1ccc(C#CC3=CCCCC3)cc12 | 0.692 | 1.22 | 0.723 | 0.892 | 0.379 | 0.248 | -0.76 | 0.484 | 0.583 | -0.54 (inactive)
O=C1[C@H]2[C@H]3[C@H](O)[C@H](O)CC(=NO[C@@H]4O[C@H](CO)[C@@H](O)[C@H](O)[C@H]4O)[C@H]3CC[C@H]2C(=O)N1C1CCCCC1 | 0.648 | 1.16 | 0.84 | 0.402 | -0.384 | -0.0148 | -0.0288 | 0.625 | 0.183 | 0.23 (inactive)
CO[C@H]1O[C@H](CO)[C@@H](OC(=O)Nc2ccc3c(c2)OCO3)[C@H](OC(=O)Nc2ccccc2-c2ccccc2)[C@@H]1OC(=O)Nc1ccccc1-c1ccccc1 | 1.84 | 1.18 | 0.195 | 0.987 | 1.14 | 1.68 | -0.604 | 0.186 | 1 | -0.485 (inactive)
C[N+](C)(C)CCCCCCNC(=O)[C@@H]1C[C@@H]2C(=O)N3CCC[C@H]3C(=O)N2[C@@H]1c1cccc(OCCO)c1 | 1.06 | 0.049 | 0.622 | -1.47 | 1.27 | 0.941 | -0.518 | 0.915 | -0.122 | 0.688 (inactive)
C[C@@H]1CCC2C(=O)N(Cc3ccccc3)C[C@@H](O)CN2[C@H]1c1ccc(Br)cc1 (stereo not given in full) | 0.737 | 0.0101 | -0.24 | 0.909 | 0.49 | 0.425 | 1.89 | 0.399 | 0.623 | -1.86 (inactive)
CCN1C(=O)[C@H]2[C@H]3[C@H](O)[C@H](O)CC(=NOCc4ccccc4)[C@@H]3CC[C@H]2C1=O | 0.119 | 0.65 | -0.0096 | 0.306 | 0.276 | 0.232 | 1.89 | 0.538 | 0.0953 | -1.23 (inactive)
COCCCNC(=O)[C@@]1(C)c2ccccc2C(=O)N(Cc2ccc(OC(F)(F)F)cc2)[C@H]1c1ccc(CO)cc1 | -0.95 | -1.52 | -0.253 | -1.75 | -0.0328 | -0.553 | 0.332 | -1.02 | -1.18 | -0.159 (inactive)
CC(=O)C[C@H](O)[C@@H](NC(=O)OC(C)(C)C)C(C)C | -0.0599 | -1.54 | -0.352 | -0.454 | -0.118 | -0.312 | -0.824 | 0.304 | -0.644 | 0.364 (inactive)
CC(C)=C1C(=O)C(c2ccccc2)=C2CN3C(=O)N(CCc4ccccc4)C(=O)[C@]3(Cc3ccc(F)cc3)[C@H]21 | 1.59 | -0.205 | -0.0639 | -1.43 | -0.968 | -0.412 | 1.27 | -1.2 | 0.338 | 0.98 (inactive)

SMILES | composite z-score [1] | composite z-score [2] | composite z-score [3] | composite z-score [4] | composite z-score [5] | composite z-score [6] | z-score [7] | composite z-score [8] | composite z-score [9] | z-score [10]
C[C@H](c1ccccc1)N1C(=O)[C@H]2[C@@H]3C(=CC[C@H]2C1=O)C(=O)[C@H]1O[C@H]1[C@H]3O | 1.36 | 0.336 | 0.204 | 0.367 | 0.642 | 0.565 | -0.732 | 0.708 | -0.0651 | -1.47 (inactive)
CCN1C(=O)[C@H]2[C@H]3[C@H](O)[C@H](O)CC(=NOCC=C(C)CCC=C(C)C)[C@H]3CC[C@H]2C1=O | 0.918 | 1.1 | 0.123 | 0.0065 | 1.26 | 1.51 | -0.298 | 1.58 | -0.207 | -0.279 (inactive)
COc1ccc(OC[C@H]2Cc3c(-c4ccccc4)nc4c(c3CO2)CN(CCOc2ccccc2)CC4)cc1 | 1.78 | 0.928 | 0.169 | 0.811 | 0.923 | 0.596 | 0.774 | 1.25 | 0.387 | -0.356 (inactive)
CO[C@H]([C@@H](C)[C@H](OC)c1ccccc1)[C@H](C)[C@@H](OC)[C@H](C)C(C)=O | 1 | -0.744 | 0.27 | -0.464 | -0.304 | 0.0135 | 1.1 | 0.128 | -0.496 | -1.87 (inactive)
COC(=O)[C@@H]1CC[C@H](C)[C@@H](c2ccc(C)cc2)N1C(=O)c1ccc(C=NOC(C)CN2CCCCc3nc(C)c(C)cc32)cc1 (stereo not given in full) | 0.444 | -0.732 | 0.0369 | 0.469 | 0.114 | 0.222 | 2.32 | 0.847 | 0.0329 | 0.662 (inactive)
CCOC(=O)C[C@H]1[C@H](OC(=O)c2ccc(C(=O)c3ccccc3)cc2)[C@@H](NC(=O)c2ccc(-c3ccccc3)cc2)c2cc(OCCCO)ccc2N1C(=O)c1ccc2ccccc2n1 | 0.128 | 1.01 | 0.0723 | 0.873 | 0.864 | 0.688 | 0.421 | 1.07 | 0.185 | 0.881 (inactive)
CC1CC/C=C\[C@H]2OC34C=CCN(Cn5nnc6ccccc65)C(=O)[C@H]3N(CCO)C(=O)[C@@H]4C2C(=O)O1 (stereo not given in full) | 0.885 | 1.16 | 1.42 | -1.14 | -0.312 | -1.35 | -0.547 | -0.428 | 1.24 | -1.98 (inactive)
COCCCNC(=O)[C@@]1(Sc2ccc(C)cc2)CC(=O)N(Cc2ccccc2)[C@@H]1c1ccc(CO)cc1I | 0.101 | 0.264 | -0.303 | -0.154 | -0.191 | -0.376 | 1.63 | -1.13 | -0.308 | -0.848 (inactive)
CC(C)C[C@@H]1NC(=O)[C@H]2C[C@@H](C(=O)O)[C@@H](c3ccc(O)cc3)N2C1=O | 3.44 | -0.526 | -0.199 | -0.0448 | 1.34 | 0.85 | -0.986 | 0.874 | 0.242 | -1.2 (inactive)
COc1ccc([Si](C)(C)[C@@H]2[C@@H](CC(=O)N3CCC[C@H]3CO)O[C@]3(C(=O)N(Cc4cccc(N5CCC5=O)c4)c4ccccc43)[C@H]2C)cc1 | 0.97 | 1.18 | 0.418 | 0.809 | 0.907 | 0.402 | 1.04 | 0.917 | 0.81 | -1.69 (inactive)
COC(=O)CC=C[C@H](C)[C@H](CO)NS(=O)(=O)c1ccc(C)cc1 | 0.422 | 0.447 | 0.265 | 0.466 | 0.525 | 0.621 | -0.655 | 0.701 | -0.037 | -0.54 (inactive)
COCCOC(=O)N1C(=O)[C@@]2(c3cc(C#Cc4ccc(OC)cc4)ccc31)[C@H](c1ccc(O)cc1)N1[C@H](c3ccccc3)[C@H](c3ccccc3)OC(=O)[C@H]1[C@@H]2C(N)=O | 0.308 | 1.17 | 0.126 | 0.972 | 1.3 | 0.852 | -1.47 | 0.728 | 0.779 | 0.556 (inactive)
CCOC(=O)CCN1C(=O)[C@H]2[C@H]3[C@H](O)[C@H](O)CC(=NOCc4ccccc4)[C@@H]3CC[C@H]2C1=O | -0.261 | 0.717 | 0.163 | 0.983 | 0.722 | 0.383 | -0.217 | 0.963 | -0.0855 | 0.883 (inactive)
C#CCCCON=C1C[C@@H](O)[C@@H](O)[C@@H]2[C@@H]3C(=O)N(Cc4ccccc4)C(=O)[C@@H]3CC[C@H]12 | 0.0056 | 0.126 | 0.256 | -0.307 | 0.592 | 0.171 | -0.732 | 0.582 | 0.253 | 0.883 (inactive)
CCCC=C(CCC)[C@@H](NC(=O)c1ccc(-c2ccccc2)cc1)c1ccc(C(=O)OC)cc1 | 0.377 | 1.19 | 0.296 | 0.967 | 0.142 | -0.558 | -0.457 | -0.182 | 1.2 | 1.93 (inactive)
COCCOC(=O)N1C(=O)[C@@]2(c3cc(C#CCNC(N)=O)ccc31)[C@H](c1ccccc1OCCO)N1[C@H](c3ccccc3)[C@H](c3ccccc3)OC(=O)[C@H]1[C@@H]2C(=O)N1CCN(c2ncccn2)CC1 | 1.94 | 0.74 | 0.491 | 0.714 | 0.705 | 1.55 | -1.08 | 0.296 | 0.727 | -1.9 (inactive)
